From PubChem BioAssay (NCATS)
Records with an inconclusive call do not appear. Where a call stands in place of a potency, no number is given. Activity calls are given as the source filed them. The call rests on the fitted dose curve; in most records, active means well fitted cell-killing curve with a large enough effect; inconclusive means small, poorly fitted or top-dose-only effect, or effect the other way; inactive means flat fitted curve, though single readings scatter.

tested on: OV90; assay: Primary qHTS to identify gynecologic anti-cancer compounds using libraries of approved drugs and bioactive compounds (AID 1345084); conditions: Gynecologic cancer cell panel viability, ATPlite luminescence, 48 h; series mostly up to 57.5 µM; further: nearly all actives have a fitted effect of over 55% in size
Summary of the method: (§1)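 Measured: luminescence after ATPlite addition (15 min, RT). Exposure: 48 h, 37 C, 5% CO2.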

Row | Structure (SMILES) | activity change, negative = cytotoxicity | Potency
1 | C[C@@H]1O[C@@H](O[C@@H]2[C@@H](O)[C@H](O[C@@H]3[C@@H](O)[C@@H](O)[C@H](O[C@H]4[C@H](OC(=O)[C@]56CCC(C)(C)C[C@H]5C5=CCC7[C@@]8(C)C[C@H](O)[C@H](O[C@@H]9O[C@H](C(=O)O)[C@@H](O)[C@H](O)[C@H]9O)[C@@](C)(CO)C8[C@H](O)C[C@@]7(C)[C@]5(C)C[C@H]6O)O[C@@H](CO)[C@@H]4O)O[C@H]3C)OC[C@H]2O)[C@H](O)[C@H](O)[C@H]1O (stereo partly specified) | 0.206% [at 6.55 µM] (inactive) | 
2 | C=C1C2CCC3C(CCC4[C@@]3(C)CCC[C@@]4(C)C(=O)O)(C2)[C@@H]1OC(=O)/C(C)=C\C (stereo partly specified) |  | inactive
3 | O=C(O)c1cccc(C(=O)CCC2OC(n3cnc4c(=O)[nH]cnc43)C(O)C2O)c1 (stereo unspecified) |  | inactive
4 | CC1(CO)CCCC2(C)C1C(OC(=O)c1ccccc1)CC1C(=O)OCC12O (stereo unspecified) |  | inactive
5 | CC1C2=CC(=O)OC2(O)CC2C1C(O)CC1C(C)(CO)CCCC21C (stereo unspecified) |  | inactive
6 | COc1cc2c(cc1OC)N1C(=O)C[C@@]34C=CC[N@+]5([O-])CC[C@H]2[C@H](CC3)[C@@]145 |  | inactive
7 | CCCN1CCC[C@@H](c2cccc(S(C)(=O)=O)c2)C1 |  | inactive
8 | CC1CCC2(C(=O)OC3OC(CO)C(O)C(O)C3O)CCC3(C)C(=CCC4C5(C)CCC(O)C(C)(CO)C5CCC43C)C2C1(C)O (stereo unspecified) |  | inactive
9 | COc1ccc(Oc2c(Cl)cnn(C3c4ccccc4-c4ccccc43)c2=O)cc1 |  | inactive
10 | Cc1nnc(-c2sc(NC(=O)[C@H](C(C)C)n3c(=O)[nH]c4ccccc4c3=O)nc2C)o1 |  | inactive

tested on: PA-1; assay: as above; conditions: Gynecologic cancer cell panel viability, ATPlite luminescence, 48 h; series mostly up to 57.5 µM
Summary of the method: as §1

Row | Structure (SMILES) | activity change, negative = cytotoxicity | Potency
11 | CC1(C)CC[C@]2(C(=O)O[C@@H]3O[C@H](CO)[C@@H](O)[C@H](O)[C@H]3O)CC[C@]3(C)C(=CCC4[C@@]5(C)CC[C@H](OC6OC(C(=O)O)C(OC7OC(CO)C(O)C(O)C7O)C(O)C6O)C(C)(C)C5CC[C@]43C)C2C1 (stereo partly specified) | 3.63% [at 11.6 µM] (inactive) | 
12 | COc1cccc(CN(C(=O)CC(C)(C)C)C2CC(C(=O)N3CCNCC3)N(Cc3ccc4c(c3)OCO4)C2)c1 (stereo unspecified) |  | inactive
13 | C/C=C(/C)C(=O)OC1CC(C)(C)CC2C3=CCC4C5(C)CCC(OC6OC(C)C(OC7OC(C(=O)O)C(O)C(OC8OC(CO)C(O)C(O)C8OC8OC(CO)C(O)C(O)C8O)C7O)C(O)C6O)C(C)(C)C5CCC4(C)C3(C)C(OC(=O)/C=C/C=C/C=C/CCC)C(OC(C)=O)C12CO (stereo unspecified) | -0.509% [at 6.55 µM] (inactive) | 
14 | Cc1ccc(-c2c(-c3nn(C)c4ncnc(N5CC[C@H](N6CCCCC6)C5)c34)cnn2C)cc1 |  | inactive
15 | O=C(O)c1cc(O[C@@H]2O[C@H](CO)[C@@H](O)[C@H](O)[C@H]2O)ccc1O |  | inactive
16 | Nc1nc(COC(=O)c2ccc([N+](=O)[O-])cc2)nc(Nc2ccccc2)n1 |  | inactive
17 | C[C@@H]1O[C@@H](O[C@H]2[C@H](O[C@H]3[C@H](O[C@H]4CC[C@@]5(C)C(CC[C@]6(C)C5CC=C5[C@@H]7CC(C)(C)C[C@@H](O)[C@]7(C)CC[C@]56C)[C@@]4(C)CO)O[C@H](C(=O)O)[C@@H](O)[C@@H]3O)O[C@H](CO)[C@H](O)[C@@H]2O)[C@H](O)[C@H](O)[C@H]1O (stereo partly specified) | 4.96% [at 11.6 µM] (inactive) | 
18 | COc1cc(CO)ccc1O[C@@H]1O[C@H](CO)[C@@H](O)[C@H](O)[C@H]1O |  | inactive
19 | COC(=O)c1c(CC=C(C)C)c(OC2OC(CO)C(O)C(O)C2O)c2ccccc2c1OC1OC(CO)C(O)C(O)C1O (stereo unspecified) |  | inactive
20 | COc1ccc(C2(O)c3c(ccc4c3OC(C)(CCC=C(C)C)C=C4)NC(=O)C2OC)cc1 (stereo unspecified) |  | inactive
21 | Cc1ccc(C)c(NC(=O)CNS(=O)(=O)c2ccc3[nH]c(=O)oc3c2)c1 |  | inactive
22 | CO[C@H]1c2cc(C(C)C)c(O)c(O)c2[C@@]23CCCC(C)(C)C2[C@@H]1OC3=O (stereo partly specified) |  | inactive
23 | COc1cc(C(C)=O)ccc1O[C@@H]1O[C@H](CO[C@@H]2OC[C@@H](O)[C@H](O)[C@H]2O)[C@@H](O)[C@H](O)[C@H]1O |  | inactive
24 | COC(=O)c1[nH]c(=O)c2ccccc2c1-c1ccc[nH]1 |  | inactive
25 | CN[C@H](CNC(=O)N1CCC[C@@H]([C@@H](OCCNC(=O)OC)c2cccc(Cl)c2)C1)C[C@H]1CCCOC1 |  | inactive
26 | CC(C)[C@@H](C(=O)O)N1Cc2c(cc(O)c3c2O[C@]2(C3)[C@H](C)CCC3C(C)(C)[C@H](O)[C@H](O)C[C@@]32C)C1=O (stereo partly specified) |  | inactive
